# According to PubChem BioAssay (Tox21):
# Unmarked numbers belong to inactive results. Records with an inconclusive call do not appear. Where a call stands in place of a potency, no number is given. Calls of active or inactive are those of the source. Unless noted, the call rests on the fitted dose curve; in most records, active means well fitted curve in the direction sought with a large enough effect in the repeat runs; inconclusive means weak or mixed curves; inactive means no such curve, though single readings can be large; an effect the other way counts as inactive or inconclusive.
# Tests used:
# [1] = A CellTox Green Cytotoxicity Assay to monitor cytotoxicity in HepG2 cells - 32 hour (AID 1224883); further: nearly all actives have a fitted effect of over 50% in size
# Outline: (§1)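 First, HepG2 cells (600/well) mixed with reagent were plated; second, after 5 h at 37 C they received compounds via pintool; third, fluorescence was measured at 0 h through 40 h at 8 h intervals.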
# [2] = A CellTox Green Cytotoxicity Assay to monitor cytotoxicity in HEK293 cells - 8 hour (AID 1224884); further: nearly all actives have a fitted effect of over 35% in size; further: potency means the concentration at half of the fitted maximal effect
# Outline: (§2)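 Dead-cell fluorescence measured kinetically: asymmetric cyanine dye, HEK293, 600 cells/well, 5 h settle, 23 nL cpd/DMSO, 37 C, reads 0–40 h every 8 h.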
# [3] = qHTS RealTime-Glo MT Cell Viability Assay in HepG2 cells - 16 hour (AID 1224885); further: nearly all actives have a fitted effect of over 50% in size
# Outline: (§3)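 Viability was tracked continuously by NanoLuc luminescence from prosubstrate reduced by living HepG2 cells, at successive time points over 40 h of compound exposure. Cells with reagent were preincubated 5 h at 37 °C before compound addition.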
# [4] = qHTS RealTime-Glo MT Cell Viability Assay in HEK293 cells - 24 hour (AID 1224886); further: top concentration of the series differs between compounds; nearly all actives have a fitted effect of over 50% in size
# Outline: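 Viability tracked continuously by luminescence as live cells reduce a prosubstrate for NanoLuc; HEK293 cells preincubated 5 h, compound-treated at 37 C, and read at 0, 8, 16, 24, 32 and 40 h.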
# [5] = qHTS RealTime-Glo MT Cell Viability Assay in HEK293 cells - 8 hour (AID 1224887); further: top concentration of the series differs between compounds; nearly all actives have a fitted effect of over 50% in size
# Outline: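 600 HEK293 cells per well, dispensed already mixed with RealTime-Glo MT reagents. Compound dosing came 5 h later. The same wells were read for luminescence at 0, 8, 16, 24, 32 and 40 h of exposure at 37 C.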
# [6] = A CellTox Green Cytotoxicity Assay to monitor cytotoxicity in HEK293 cells - 16 hour (AID 1224888); further: nearly all actives have a fitted effect of over 35% in size
# Outline: as §2
# [7] = qHTS RealTime-Glo MT Cell Viability Assay in HepG2 cells - 0 hour (AID 1224889); further: nearly all actives have a fitted effect of over 50% in size
# Outline: as §3
# [8] = A CellTox Green Cytotoxicity Assay to monitor cytotoxicity in HepG2 cells - 8 hour (AID 1224890); further: nearly all actives have a fitted effect of over 45% in size
# Outline: as §1
# [9] = qHTS assay to identify small molecule antagonists of the estrogen receptor alpha (ER-alpha) signaling pathway using the BG1 cell line in the presence of 0.1 nM 17-beta-estradiol - cell viability counter screen (AID 1259241); further: nearly all actives have a fitted effect of over 40% in size
# Outline: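 VM7Luc4E2, 4,000 cells/well, phenol red-free medium + 10% charcoal-stripped FBS; 24 hr plating; cpd + 0.1 nM E2 final, 22 hr 37C/5% CO2; CellTiter-Fluor 30 min, fluorescence.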
# [10] = qHTS assay to identify small molecule antagonists of the androgen receptor (AR) signaling pathway using the MDA cell line in the presence of 0.5 nM R1881 - cell viability counter screen (AID 1259242); further: nearly all actives have a fitted effect of over 45% in size
# Outline: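 qHTS format. MDA-kb2 (MMTV-luc, AR/GR responsive) + cpd + 0.5 nM R1881 final, 16 hr 37C/0% CO2 → CellTiter-Fluor 30 min → fluorescence intensity.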
# [11] = qHTS assay to identify small molecule HDAC inhibitors (AID 1259364); further: potency means the concentration at half of the fitted maximal effect;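 further: wild-type HCT-116 cells with endogenous class I/II HDAC activity; nearly all actives have a fitted effect of over 45% in size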
# Outline: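 Quantitative high-throughput format: overnight-seeded HCT-116 cells got compounds for 2 hr at 37C; HDAC-Glo I/II reagent added, 30 min RT, luminescence measured.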
# [12] = qHTS assay to identify small molecule HDAC inhibitors - cell viability counter screen (AID 1259365)
# Outline: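 Luminescence from CellTiter-Glo, developed 30min at room temperature, reports viability of wild-type HCT-116 cells treated 2hr with compounds at 37 C and 5% CO2 after overnight plating.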
# [13] = qHTS assay to identify small molecule agonists of the sonic hedgehog signaling (Shh) pathway - cell viability counter screen (AID 1259366); further: nearly all actives have a fitted effect of over 50% in size; further: potency means the concentration at half of the fitted maximal effect
# Outline: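 Cytotoxicity counter screen run in the same wells as the Shh reporter assay. NIH/3T3 cells carrying a Gli1 response element–driven luciferase were treated with DMSO-dissolved compounds for 24hr, and live-cell protease activity was measured with CellTiter-Fluor.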
# [14] = qHTS assay to identify small molecule agonists of the sonic hedgehog signaling (Shh) pathway (AID 1259368; calls by dose curve;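 further: NIH/3T3-derived 3T3Gli1-Luc cells carrying a stable Gli1-driven firefly luciferase reporter; series mostly up to about 92 µM; nearly all actives have a fitted effect of over 15% in size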)
# Outline: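 Quantitative high-throughput format using a Gli1-driven firefly luciferase reporter line derived from NIH/3T3 cells. After a 24 hr compound treatment at 37 C and 5% CO2, luminescence reported Gli1 response element activity.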
# [15] = qHTS assay to identify small molecule antagonists of the sonic hedgehog signaling (Shh) pathway (AID 1259369; calls by dose curve; further: nearly all actives have a fitted effect of over 45% in size)
# Outline: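 Stable Gli1-Luc reporter NIH/3T3 clone; quantitative HTS in stimulated mode with conditioned medium. Luminescence measured after 24hr compound treatment at 37 C.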
# [16] = qHTS assay to identify small molecule antagonists of the sonic hedgehog signaling (Shh) pathway - cell viability counter screen (AID 1259367); further: nearly all actives have a fitted effect of over 55% in size
# Outline: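 Conditioned medium drove Shh signaling in 3T3 Gli1-Luc cells exposed to compounds at 37C and 5% CO2. Viability was determined from CellTiter-Fluor fluorescence, with reagent incubated 1 hr after 23 hr of treatment.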
# [17] = molecular target: Estrogen receptor beta (Homo sapiens) (UniProt Q92731); test: qHTS assay to identify small molecule agonists of the estrogen receptor beta (ER-beta) signaling pathway (AID 1259377; active means well fitted activation curve with a large enough effect in the signal ratio in the repeat runs, not every such curve was filed as active; the % refers to the signal ratio; further: potency means the concentration at half of the fitted maximal effect)
# Sequence of Estrogen receptor beta (Homo sapiens) (Q92731 whole entry, looked up): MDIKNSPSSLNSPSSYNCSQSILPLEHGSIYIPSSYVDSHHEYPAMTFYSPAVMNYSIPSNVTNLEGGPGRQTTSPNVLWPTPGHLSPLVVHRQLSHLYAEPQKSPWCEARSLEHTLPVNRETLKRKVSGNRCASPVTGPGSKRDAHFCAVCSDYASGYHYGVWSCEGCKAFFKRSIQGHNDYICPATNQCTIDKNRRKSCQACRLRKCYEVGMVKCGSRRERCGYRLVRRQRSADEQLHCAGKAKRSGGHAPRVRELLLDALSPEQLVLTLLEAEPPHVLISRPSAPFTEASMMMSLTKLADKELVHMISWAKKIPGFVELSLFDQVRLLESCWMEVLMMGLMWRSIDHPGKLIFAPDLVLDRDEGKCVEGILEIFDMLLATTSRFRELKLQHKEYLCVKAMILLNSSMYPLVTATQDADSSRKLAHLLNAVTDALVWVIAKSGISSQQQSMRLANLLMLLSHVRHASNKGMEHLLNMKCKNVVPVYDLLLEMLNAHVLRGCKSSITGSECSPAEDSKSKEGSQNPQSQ
# Outline: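 HEK293T ER-beta-UAS-bla; 2% charcoal-stripped FBS; cells pre-incubated 6 hr, compound 16 hr, 37C/5% CO2; LiveBLAzer B/G FRET substrate 2 h RT; fluorescence intensity read.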
# [18] = molecular target: Estrogen receptor (Homo sapiens) (UniProt P03372); test: qHTS assay to identify small molecule antagonists of the estrogen receptor alpha (ER-alpha) signaling pathway using the BG1 cell line in the presence of 0.1 nM 17-beta-estradiol (AID 1259244); further: nearly all actives have a fitted effect of over 50% in size
# Sequence of Estrogen receptor (Homo sapiens) (P03372 whole entry, looked up): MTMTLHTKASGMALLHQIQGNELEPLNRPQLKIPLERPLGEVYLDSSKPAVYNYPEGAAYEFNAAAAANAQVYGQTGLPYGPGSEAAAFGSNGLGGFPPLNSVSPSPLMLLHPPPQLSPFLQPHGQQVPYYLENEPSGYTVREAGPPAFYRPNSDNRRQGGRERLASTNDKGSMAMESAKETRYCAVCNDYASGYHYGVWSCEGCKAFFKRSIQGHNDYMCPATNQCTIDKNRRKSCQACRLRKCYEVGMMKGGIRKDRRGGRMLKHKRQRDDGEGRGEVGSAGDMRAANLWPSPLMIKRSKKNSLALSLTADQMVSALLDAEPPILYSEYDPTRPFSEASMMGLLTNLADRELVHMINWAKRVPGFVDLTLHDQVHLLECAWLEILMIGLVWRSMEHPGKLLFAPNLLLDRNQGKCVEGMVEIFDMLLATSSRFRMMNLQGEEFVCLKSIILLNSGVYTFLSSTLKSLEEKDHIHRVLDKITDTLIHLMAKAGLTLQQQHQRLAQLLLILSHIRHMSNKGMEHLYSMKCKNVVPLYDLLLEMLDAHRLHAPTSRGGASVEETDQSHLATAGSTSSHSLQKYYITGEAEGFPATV
# Outline: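 Reporter is a stably transfected luciferase under four estrogen responsive elements in VM7Luc4E2 cells expressing native full-length ER-alpha; inhibition of 0.1 nM (final) 17beta-estradiol-driven signal over 22 h is read by luminescence.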
# [19] = molecular target: Androgen receptor (Homo sapiens) (UniProt P10275); test: qHTS assay to identify small molecule antagonists of the androgen receptor (AR) signaling pathway using the MDA cell line in the presence of 0.5 nM R1881 (AID 1259243); further: nearly all actives have a fitted effect of over 50% in size
# Sequence of Androgen receptor (Homo sapiens) (P10275 whole entry, looked up): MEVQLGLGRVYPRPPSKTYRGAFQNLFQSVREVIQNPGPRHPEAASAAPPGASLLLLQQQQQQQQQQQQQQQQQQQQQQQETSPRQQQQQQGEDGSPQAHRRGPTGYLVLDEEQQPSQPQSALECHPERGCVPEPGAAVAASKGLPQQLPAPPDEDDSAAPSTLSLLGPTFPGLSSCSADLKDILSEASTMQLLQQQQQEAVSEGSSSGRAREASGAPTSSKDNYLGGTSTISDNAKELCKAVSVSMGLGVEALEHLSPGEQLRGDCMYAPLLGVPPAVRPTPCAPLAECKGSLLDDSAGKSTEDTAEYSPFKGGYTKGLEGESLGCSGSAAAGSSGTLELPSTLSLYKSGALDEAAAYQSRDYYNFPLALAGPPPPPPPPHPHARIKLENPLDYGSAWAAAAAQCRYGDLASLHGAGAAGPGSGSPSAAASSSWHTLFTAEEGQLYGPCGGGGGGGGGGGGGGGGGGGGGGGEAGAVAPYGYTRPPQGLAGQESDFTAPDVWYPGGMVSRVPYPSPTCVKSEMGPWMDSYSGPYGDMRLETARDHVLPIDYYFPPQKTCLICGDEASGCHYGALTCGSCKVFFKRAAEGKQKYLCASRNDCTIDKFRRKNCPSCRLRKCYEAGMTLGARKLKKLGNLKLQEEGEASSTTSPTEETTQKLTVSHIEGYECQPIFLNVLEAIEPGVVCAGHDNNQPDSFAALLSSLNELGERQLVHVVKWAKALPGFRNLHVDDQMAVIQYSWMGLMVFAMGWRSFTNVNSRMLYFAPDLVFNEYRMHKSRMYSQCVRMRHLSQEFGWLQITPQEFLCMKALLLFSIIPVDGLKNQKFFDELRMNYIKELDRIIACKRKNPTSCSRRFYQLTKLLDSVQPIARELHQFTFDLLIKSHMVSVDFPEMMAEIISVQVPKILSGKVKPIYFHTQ
# Outline: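 Antagonist mode quantitative HTS in MDA-kb2 MMTV-luciferase cells, agonist R1881 at 0.5 nM final, 16 hr exposure at 37C and 0% CO2, luminescent detection.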
# [20] = qHTS assay to identify small molecule phospholipidosis (PLD) inducers (AID 1259344; active means well fitted curve in the direction sought with a large enough effect; an effect the other way counts as inactive or inconclusive)
# Outline: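 After 4 h attachment on collagen I, HepG2 cells were dosed with compound alongside LipidTOX Red, kept 24 h at 37 C, fixed, and imaged for lamellar phospholipid pits.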
Compound,Potency [1],Potency [2],outcome [3],Potency [4],Potency [5],outcome [6],Potency [7],outcome [8],Potency [9],outcome [10],Potency [11],outcome [12],Potency [13],outcome [14],Potency [15],Potency [16],Potency [17],Potency [18],Potency [19],outcome [20]
C=Cc1ccccn1,inactive,inactive,inactive,inactive,inactive,inactive,inactive,inactive,inactive,inactive,inactive,inactive,inactive,inactive,inactive,,,,,
CCCCCCCCCCl,inactive,inactive,inactive,inactive,inactive,inactive,inactive,inactive,inactive,inactive,inactive,inactive,inactive,inactive,,inactive,inactive,,,
CCCCCCCCCCCCCC,inactive,inactive,inactive,inactive,inactive,inactive,inactive,inactive,inactive,inactive,inactive,inactive,inactive,,inactive,inactive,inactive,,,
C=C(C)C(=O)OCCOP(=O)(O)OCCOC(=O)C(=C)C,inactive,inactive,inactive,inactive,inactive,inactive,inactive,inactive,inactive,inactive,inactive,inactive,inactive,inactive,,,inactive,inactive,,
CCC(C)(CCC(C)C)C(=O)O (centres undefined),inactive,inactive,inactive,inactive,inactive,inactive,inactive,inactive,inactive,inactive,inactive,inactive,inactive,inactive,,inactive,,,,
CC(=O)c1ccc2c(c1)Cc1ccccc1-2,inactive,inactive,inactive,inactive,inactive,inactive,inactive,inactive,inactive,inactive,27.3 µM (active),inactive,inactive,,,inactive,,,,
Cc1cccc(OCC(O)CNC(C)(C)C)c1C (centres undefined),inactive,inactive,inactive,inactive,inactive,inactive,inactive,inactive,inactive,,inactive,inactive,inactive,inactive,inactive,inactive,,,inactive,
O=C(O)c1ccc(Cl)cc1Cl,inactive,inactive,inactive,inactive,inactive,inactive,inactive,inactive,inactive,inactive,inactive,inactive,inactive,inactive,inactive,inactive,inactive,,,
BrCCCCCBr,inactive,inactive,inactive,inactive,inactive,inactive,inactive,inactive,inactive,inactive,inactive,inactive,inactive,inactive,,inactive,inactive,inactive,,
Cc1cccc(C)c1NC(=O)c1ccccc1C(=O)O,inactive,inactive,inactive,inactive,inactive,,inactive,inactive,inactive,inactive,inactive,inactive,inactive,inactive,inactive,,inactive,inactive,inactive,inactive
Cc1ccsc1/C=C/C1=NCCCN1C,inactive,inactive,inactive,inactive,inactive,inactive,inactive,inactive,,,inactive,inactive,inactive,inactive,,inactive,inactive,,,inactive
Cc1cc(C(C)(C)C)c(O)c(C)c1CC1=NCCN1,inactive,inactive,inactive,inactive,inactive,inactive,inactive,inactive,,inactive,inactive,inactive,inactive,inactive,inactive,inactive,inactive,inactive,inactive,
c1ccc2c(c1)ccc1c3ccccc3ccc21,inactive,inactive,inactive,inactive,inactive,inactive,inactive,inactive,,inactive,,inactive,inactive,,inactive,inactive,inactive,,,
N[C@@H](CCC(=O)Nc1ccc([N+](=O)[O-])cc1)C(=O)O,inactive,inactive,inactive,inactive,inactive,inactive,inactive,inactive,,,inactive,inactive,inactive,inactive,inactive,inactive,inactive,inactive,inactive,
Cc1cc(NC(=O)C2=C(O)c3ccccc3S(=O)(=O)N2C)no1,inactive,inactive,inactive,inactive,inactive,inactive,,inactive,inactive,,inactive,inactive,inactive,inactive,inactive,inactive,,,,inactive
CC(=O)OC(C)OC(=O)C(C)c1ccc(-c2ccccc2)c(F)c1 (centres undefined),inactive,inactive,inactive,inactive,inactive,inactive,inactive,inactive,,inactive,inactive,inactive,inactive,inactive,inactive,,inactive,inactive,inactive,
Nc1ccc2cc(S(=O)(=O)O)cc(O)c2c1,inactive,inactive,inactive,inactive,inactive,inactive,inactive,inactive,,inactive,inactive,inactive,inactive,inactive,inactive,inactive,,,inactive,
O=C(c1ccc(O)cc1)c1ccc(O)c(O)c1O,inactive,inactive,inactive,inactive,inactive,inactive,inactive,inactive,,,,inactive,30.8 µM (active),inactive,,,15.4 µM (active),,,
COC(=O)c1ccccc1C(=O)c1ccc(OCCN2CCCCC2)cc1,inactive,inactive,inactive,inactive,inactive,inactive,,inactive,inactive,inactive,inactive,inactive,inactive,,inactive,inactive,inactive,inactive,,
COc1cc2c(cc1OC)C(=O)CC2,inactive,inactive,inactive,inactive,inactive,inactive,inactive,inactive,inactive,,inactive,inactive,inactive,inactive,inactive,,,,inactive,
CCc1ccc(C=O)cc1,inactive,inactive,inactive,inactive,inactive,inactive,inactive,inactive,,,inactive,inactive,inactive,,inactive,inactive,,,,
C[C@H](N)[C@H](O)c1cccc(O)c1,inactive,inactive,inactive,inactive,inactive,inactive,inactive,inactive,,inactive,inactive,inactive,inactive,inactive,inactive,inactive,inactive,inactive,,inactive
O=C(NCC(O)CO)c1c(I)c(C(=O)NCC(O)CO)c(I)c(N(CCO)C(=O)CO)c1I (centres undefined),inactive,inactive,inactive,inactive,inactive,inactive,inactive,inactive,,inactive,inactive,inactive,inactive,inactive,inactive,inactive,inactive,,,inactive
Cc1cccc(C)c1OCC(C)N (centres undefined),inactive,inactive,inactive,inactive,inactive,inactive,inactive,inactive,inactive,,inactive,inactive,inactive,inactive,inactive,inactive,,inactive,,
CC[C@H](C)C(=O)O[C@H]1C[C@H](O)C=C2C=C[C@H](C)[C@H](CC[C@@H](O)C[C@@H](O)CC(=O)O)[C@H]21,inactive,inactive,inactive,inactive,inactive,inactive,inactive,inactive,,inactive,inactive,inactive,inactive,inactive,inactive,inactive,inactive,inactive,,inactive
O=C(NCCN1CCOCC1)c1ccc(Cl)cc1,inactive,inactive,inactive,inactive,inactive,inactive,inactive,inactive,inactive,,inactive,inactive,inactive,inactive,inactive,inactive,inactive,,,inactive
CCCCOCCOC(=O)COc1nc(Cl)c(Cl)cc1Cl,inactive,38.9 µM (active),inactive,inactive,inactive,inactive,,inactive,inactive,inactive,inactive,inactive,inactive,inactive,inactive,,,inactive,,
